This is an account of results in the supplement of paper PMC7726561.

Whole data set: some 1,400 sequences, median “thermal melting temperature (Tm) of peptide-HLA complex” near 60, cut for the lowest 2% near 45. The full list was thinned out, with the lowest values kept by preference.
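Note: lysates heated 10 min at 37–73 °C, complexes pulled down with pan-HLA I antibody, peptide signal by DIA-MS relative to 37 °C, Tm where half the complex is unfolded.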

In the experiment the target is HLA-B*07:02. The experiment in a line: thermal melting temperature (Tm) of peptide-HLA complex; higher = more thermostable pHLA complex. As to conditions: C1R-B*07:02.
Turning to NPRQPLPASGL, the thermal melting temperature is 58.3 °C.

APRTVALTAL showed a thermal melting temperature of 62.9 °C.

Consider IPSIRNGIL, for which the thermal melting temperature came out at 62.8 °C.

Regarding WPHPPGPFL, the thermal melting temperature stood at 62.3 °C.

Take SPRALTQPLGL: the thermal melting temperature is 61.2 °C.

The sequence SPSFPRPSL gave a thermal melting temperature of 61.4 °C.

KPYPIAEVEQL came in with a thermal melting temperature of 42.7 °C.

Sequence KPQTKLLIL registered a thermal melting temperature of 60.8 °C.

In turn, SPAPRTAL returned a thermal melting temperature of 57.4 °C.

As to MPSASRVILL, the thermal melting temperature was determined as 62.7 °C.

For SPRTPVSPVKF, the thermal melting temperature turned out to be 59.3 °C.

KPYQGNPTF registered a thermal melting temperature of 57.5 °C.

Sequence SPRPALPALLV showed a thermal melting temperature of 59.4 °C.

QPHLVNIQF registered a thermal melting temperature of 41.6 °C.

As to TPNDRFILL, the thermal melting temperature came to 60.4 °C.

As to APFEPLASGIL, the thermal melting temperature was found to be 60.7 °C.

LPWASTHSL displayed a thermal melting temperature of 58.1 °C.

Sequence MPHVPITTL had a thermal melting temperature of 61.3 °C.

In the case of SPDLVRVQL, the thermal melting temperature was 60.7 °C.

With LPQPVPLSV, the thermal melting temperature is 62.6 °C.

As to AANPNRFITL, the thermal melting temperature was 61.1 °C.

Turning to IPTKKSQVF, the thermal melting temperature is 58.9 °C.

On to FPIPAAEVDRL, for which the thermal melting temperature was 62.2 °C.

MPFPNIRSAEL showed a thermal melting temperature of 58.2 °C.

The sequence VPRAILVDL gave a thermal melting temperature of 62.4 °C.

Sequence IPDVKGAVL gave a thermal melting temperature of 58.7 °C.

With HPRSPNVLSV, the thermal melting temperature is 57.6 °C.

On to KPMPSLPQL, for which the thermal melting temperature was found to be 44.9 °C.

The sequence LPRKPSVPW gave a thermal melting temperature of 59.5 °C.

Turning to MPYSNGRPAL, the thermal melting temperature stood at 58.2 °C.

The sequence SPIYISRII displayed a thermal melting temperature of 58.8 °C.

Regarding FPKNIFAEL, the thermal melting temperature came to 62.8 °C.

With FDPALLEF, the thermal melting temperature is 42.6 °C.

The sequence RPAVIGDVL displayed a thermal melting temperature of 59.3 °C.

Turning to NPKNPGLWL, the thermal melting temperature is 61 °C.

Regarding KMLTFLML, the thermal melting temperature was determined as 61.7 °C.

In the case of GPDEAKIKALL, the thermal melting temperature was 60 °C.

The sequence LPHAVSSLL registered a thermal melting temperature of 62.4 °C.

The sequence VIAPVRAVL registered a thermal melting temperature of 59.2 °C.

APSGTRVVQVL came in with a thermal melting temperature of 41.4 °C.

TPRSPPLGL returned a thermal melting temperature of 62.3 °C.

The sequence QPIDNVSRNLL yielded a thermal melting temperature of 59.3 °C.

Regarding KPYAHILSV, the thermal melting temperature stood at 55.5 °C.

The sequence HPAGPRTVF had a thermal melting temperature of 59.1 °C.

As for GPHVPFTVF, the thermal melting temperature amounted to 62.3 °C.

KPRPIIPML gave a thermal melting temperature of 60.7 °C.

Turning to TPRVPDNSL, the thermal melting temperature is 60.7 °C.

In the case of APGPPGRSML, the thermal melting temperature was 60 °C.

For LPQLPLAAL, the thermal melting temperature was 59 °C.

Sequence KVRGISEVL returned a thermal melting temperature of 60.5 °C.

Sequence AALPFVRQAGL had a thermal melting temperature of 42.3 °C.

In turn, QPRNLLLAL yielded a thermal melting temperature of 61.2 °C.

In turn, RPKTPPVVI yielded a thermal melting temperature of 59.6 °C.

Sequence VPQESRFNL came in with a thermal melting temperature of 57.1 °C.

As to QPRLFTMDL, the thermal melting temperature is 60.2 °C.

The sequence YPFFRGVTI returned a thermal melting temperature of 61.8 °C.
